Test results published in the supplement of paper PMC4206467.

Tested on: Perkinsus marinus PRA240
Assay: ATP content (proliferation) relative to DMSO control; higher = more parasite growth (less inhibition)
Conditions: 20 µM; 4 days
Method: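 Perkinsus marinus PRA240 trophozoites (2-5x10^6 cells/ml, 100 µl, 96-well) were exposed once to MMV Malaria Box compounds at 20 µM (0.1% DMSO) in triplicate. ATP content (ATPlite bioluminescence) was read at day 4 post-exposure and normalised to DMSO + cells control wells (100% activity). Compounds were identified by joining plate and well to the Malaria Box list.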

SMILES	ATP content [%]
CCN(Cc1ccccc1)C1CCN(Cc2cc(Br)ccc2O)CC1	171
COc1ccc(-c2nonc2NC(=O)c2cccc(C)c2)cc1OC	82.6
CC1CCN(Cc2c(O)ccc3cc(-c4nc5ccccc5s4)c(=O)oc23)CC1	124
COc1ccc(C(=O)C2CC2c2ccc(Cl)cc2)cc1 (stereo not drawn)	199
Oc1ccccc1CN1CCN(C(c2ccccc2)c2ccccc2)CC1	128
Cc1ccc(-c2nc3ccccc3o2)cc1NCc1cc(Cc2ccccc2)ccc1O	77.3
COc1ccc(CCN2CCC(CN(C)Cc3cnn(-c4ccccc4)c3)CC2)cc1	110
CCOc1cc2c(cc1OCC)C(c1cc(C)c(O)c(C)c1)NCC2 (stereo not drawn)	133
COc1ccc(C(=O)Nc2ccc3nc(N4CCCCC4)cc(C)c3c2)cc1OC	101
CCCN(CCC)CCCNC(=O)c1cc2c(-c3ccc(OC)c(OC)c3)nn(C)c2s1	80.3
CCC(C)NCC(O)(c1ccc(Cl)cc1)c1ccc(Cl)cc1 (stereo not drawn)	78.7
CCC(O)c1ccc(Br)cc1NC(=O)c1cccc(Cl)c1 (stereo not drawn)	127
O=C(Nc1ccc(Cl)cc1C(=O)Nc1ccncc1)c1ccc(Cl)cc1Cl	103
Cc1ccccc1OCCSc1nc2ccc(NC(=O)c3cccs3)cc2s1	30.1
CC(C)(C)c1ccc(C2CC3=Nc4ccccc4N(C(=O)c4ccccc4Cl)C(c4ccc(F)cc4)C3=C(O)C2)cc1 (stereo not drawn)	129
CC1CCCCN1CCCNC(=O)c1ccc2c(c1)sc1nc(-c3ccc(F)cc3)cn12 (stereo not drawn)	133
CCCCCCC(O)(c1ccc(F)cc1)C(CN1CCOCC1)c1ccccc1 (stereo not drawn)	127
COc1cc(C(=O)Nc2nc3c(cc4c5c(cccc53)CC4)s2)cc(OC)c1OC	89.8
COc1ccc(-c2cc3c(nn2)-c2ccccc2C3=O)cc1	32.7

SMILES	ATP content [%]
CC(C)(C)C(=O)Nc1ccc(C(=O)Nc2cccc(-c3nc4ccccc4[nH]3)c2)cc1	67.7
COc1ccc(C2c3ccc4ccccc4c3Oc3ncn(CCCn4ccnc4)c(=N)c32)cc1OC (stereo not drawn)	121
CC(C)(C)c1ccc(C(=O)Nc2c3c(nn2-c2cccc(Cl)c2)CSC3)cc1	147
COc1ccccc1C(=O)ON=C(N)Cc1cccc2ccccc12	148
O=C(Nc1ccccc1O)c1ccc(-c2ccc(Cl)cc2Cl)o1	82.5
CN1CCN(c2c3c(c(C#N)c4nc5ccccc5n24)CCC3)CC1	140
COc1ccccc1CNC(=O)C1c2ccccc2C(=O)N(CC(C)C)C1c1cccs1 (stereo not drawn)	111
CC(C)=CCN1CCC(C(=O)Nc2ccc(-c3nc4ccccc4[nH]3)cc2)CC1	81.5
COc1ccc(C=C2SC(Nc3ccc(F)cc3)=NC2=O)c(OC)c1	60.7
FC(F)(F)c1cccc(CNC2CCN(CCc3ccccc3)CC2)c1	95.6
O=C(NC1CCN(Cc2ccccc2)CC1)c1cc(C(=O)NC2CCN(Cc3ccccc3)CC2)cc(C(=O)NC2CCN(Cc3ccccc3)CC2)c1	90.4
CCCCNCC(O)(c1ccc(Cl)cc1)c1ccc(Cl)cc1	103
CCCc1c(C)nc2ccccc2c1O	28.8
CCOc1c(Cl)cc(CNCC(O)c2ccccc2)cc1OC (stereo not drawn)	105
O=C(NC1CCCC1)c1ccc(N2CCC(NCc3cccc(C(F)(F)F)c3)CC2)cc1	103
CCOc1ccc(Nc2c3ccccc3nc3ccccc23)cc1	159
Cc1cccc(-n2ncc3c(=O)[nH]c(-n4nc(C)cc4NC(=O)c4cc5ccccc5o4)nc32)c1	19
CC(C)CNC(=O)c1c(N)n(CCc2ccccc2F)c2nc3ccccc3nc12	90.4
CCOc1ccccc1CNC(=O)C1c2ccccc2C(=O)N(CC(C)C)C1c1cccs1 (stereo not drawn)	78.8
